# Legend:
# Experiment in all cases: DAPPL (digital affinity profiling via proximity ligation, sequencing); 10 mM Tris-HCl pH 7.5, 50 mM NaCl, 1 mM DTT, 4% glycerol, room temperature, 30 min; GST-TFs on glutathione beads, 16-mer random dsDNA library, 0.1% formaldehyde crosslink after washing; high values mean tight binding
# [1] = biological target: T1, FEV (Homo sapiens, UniProt Q99581 1-238); settings: protein: recombinant; tags: N-terminal GST; dsDNA, one strand shown
# T1 sequence: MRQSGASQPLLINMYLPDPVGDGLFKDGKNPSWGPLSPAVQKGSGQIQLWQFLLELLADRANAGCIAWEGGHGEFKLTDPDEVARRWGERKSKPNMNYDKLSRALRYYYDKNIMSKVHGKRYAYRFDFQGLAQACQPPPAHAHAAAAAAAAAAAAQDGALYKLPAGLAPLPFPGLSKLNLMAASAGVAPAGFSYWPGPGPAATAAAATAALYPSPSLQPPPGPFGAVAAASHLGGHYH
# Summary of the method: (§1)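 The binding signal reported is, for every hexamer, its read frequency for a factor over its read frequency for the tag-only sample. Reads came from pools of yeast-expressed, GST-fused human transcription factors on glutathione beads, barcoded with DNA and mixed with that sample, which were incubated with 200 nmole of a random double-stranded 16-mer DNA library in Tris/NaCl/DTT/glycerol buffer at room temperature for 30 min. After washing, the pools were crosslinked with 0.1% formaldehyde, proximity-ligated with BsaI/T4 ligase for 1 h at 37 °C, PCR-amplified and sequenced on an Illumina NextSeq500.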
# [2] = biological target: ETV5 (Homo sapiens, UniProt P41161 1-510); settings: protein: recombinant; tags: N-terminal GST; dsDNA, one strand shown
# ETV5, sequence (P41161 whole entry): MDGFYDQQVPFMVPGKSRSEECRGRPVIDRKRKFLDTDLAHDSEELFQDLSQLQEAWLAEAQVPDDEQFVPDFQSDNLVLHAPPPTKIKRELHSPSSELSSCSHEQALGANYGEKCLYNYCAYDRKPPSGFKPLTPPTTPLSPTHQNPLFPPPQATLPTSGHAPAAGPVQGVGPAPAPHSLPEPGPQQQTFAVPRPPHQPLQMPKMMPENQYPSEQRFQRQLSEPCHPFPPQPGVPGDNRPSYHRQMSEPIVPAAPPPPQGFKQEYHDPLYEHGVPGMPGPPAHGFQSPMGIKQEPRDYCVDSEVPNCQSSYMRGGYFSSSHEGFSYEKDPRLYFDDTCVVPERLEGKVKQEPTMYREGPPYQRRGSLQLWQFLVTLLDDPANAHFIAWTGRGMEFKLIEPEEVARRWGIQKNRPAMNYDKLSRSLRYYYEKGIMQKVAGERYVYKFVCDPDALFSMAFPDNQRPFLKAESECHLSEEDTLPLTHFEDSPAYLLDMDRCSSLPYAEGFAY
# Summary of the method: as §1
# [3] = biological target: HSF1 (Homo sapiens, UniProt Q00613 1-529); settings: protein: recombinant; tags: N-terminal GST; chain copies: 3; dsDNA, one strand shown
# HSF1, sequence (Q00613 whole entry): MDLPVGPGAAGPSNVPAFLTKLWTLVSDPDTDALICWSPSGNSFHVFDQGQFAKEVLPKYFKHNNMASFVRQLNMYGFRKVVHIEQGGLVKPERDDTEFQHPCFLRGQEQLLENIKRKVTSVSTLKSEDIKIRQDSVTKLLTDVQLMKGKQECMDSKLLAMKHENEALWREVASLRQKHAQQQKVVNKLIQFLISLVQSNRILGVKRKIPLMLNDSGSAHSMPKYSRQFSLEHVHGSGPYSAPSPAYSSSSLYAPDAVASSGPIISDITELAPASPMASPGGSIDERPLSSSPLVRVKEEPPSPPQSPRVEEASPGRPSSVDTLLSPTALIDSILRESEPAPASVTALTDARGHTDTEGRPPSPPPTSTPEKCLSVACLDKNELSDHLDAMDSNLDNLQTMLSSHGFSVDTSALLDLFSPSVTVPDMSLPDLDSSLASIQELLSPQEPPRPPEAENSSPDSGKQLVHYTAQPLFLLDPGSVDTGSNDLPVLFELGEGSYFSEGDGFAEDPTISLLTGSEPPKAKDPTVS
# Summary of the method: as §1
# [4] = biological target: T2, SPIC (Homo sapiens, UniProt Q8N5J4 1-248); settings: protein: recombinant; tags: N-terminal GST; dsDNA, one strand shown
# T2 sequence: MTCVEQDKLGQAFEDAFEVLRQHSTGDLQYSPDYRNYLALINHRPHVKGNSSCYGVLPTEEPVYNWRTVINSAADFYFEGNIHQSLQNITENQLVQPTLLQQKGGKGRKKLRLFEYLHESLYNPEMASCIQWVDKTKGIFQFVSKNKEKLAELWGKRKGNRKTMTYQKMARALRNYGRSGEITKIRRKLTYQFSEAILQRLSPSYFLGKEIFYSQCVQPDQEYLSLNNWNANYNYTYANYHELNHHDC
# Summary of the method: as §1
# [5] = biological target: ELF4 (Homo sapiens, UniProt Q99607 1-663); settings: protein: recombinant; tags: N-terminal GST; dsDNA, one strand shown
# ELF4, sequence (Q99607 whole entry): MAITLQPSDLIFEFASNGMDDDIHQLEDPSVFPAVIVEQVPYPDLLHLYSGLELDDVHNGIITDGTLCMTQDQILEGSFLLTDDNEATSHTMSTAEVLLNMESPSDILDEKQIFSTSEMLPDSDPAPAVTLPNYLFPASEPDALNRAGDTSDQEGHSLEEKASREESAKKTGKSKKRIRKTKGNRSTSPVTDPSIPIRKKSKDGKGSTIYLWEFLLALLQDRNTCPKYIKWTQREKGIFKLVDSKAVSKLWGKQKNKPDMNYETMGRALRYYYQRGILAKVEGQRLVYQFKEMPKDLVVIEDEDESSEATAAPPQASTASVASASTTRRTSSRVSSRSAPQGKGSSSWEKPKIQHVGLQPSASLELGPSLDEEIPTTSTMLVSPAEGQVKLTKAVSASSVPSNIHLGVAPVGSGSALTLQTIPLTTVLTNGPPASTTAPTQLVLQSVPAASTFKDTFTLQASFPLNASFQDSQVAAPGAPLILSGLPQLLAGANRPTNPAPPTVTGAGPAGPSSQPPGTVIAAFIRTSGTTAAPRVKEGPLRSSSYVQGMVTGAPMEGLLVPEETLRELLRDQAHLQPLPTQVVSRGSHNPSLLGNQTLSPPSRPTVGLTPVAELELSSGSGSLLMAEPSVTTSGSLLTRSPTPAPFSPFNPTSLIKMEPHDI
# Summary of the method: as §1
# [6] = biological target: T3, ELK4 (Homo sapiens, UniProt P28324-2 1-405); settings: protein: recombinant; tags: N-terminal GST; dsDNA, one strand shown
# T3 sequence: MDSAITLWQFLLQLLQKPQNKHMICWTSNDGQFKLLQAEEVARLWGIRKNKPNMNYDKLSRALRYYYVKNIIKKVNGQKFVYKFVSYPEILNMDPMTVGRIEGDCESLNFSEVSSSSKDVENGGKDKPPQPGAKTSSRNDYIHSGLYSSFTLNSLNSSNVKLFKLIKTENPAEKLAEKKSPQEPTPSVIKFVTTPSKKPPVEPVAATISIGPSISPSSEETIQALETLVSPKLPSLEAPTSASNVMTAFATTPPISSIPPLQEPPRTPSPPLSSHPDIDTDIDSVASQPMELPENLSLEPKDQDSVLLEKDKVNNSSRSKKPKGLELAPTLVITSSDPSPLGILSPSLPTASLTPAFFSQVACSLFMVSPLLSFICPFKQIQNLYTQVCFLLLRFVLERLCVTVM
# Summary of the method: as §1
# [7] = biological target: T4, ETV2 (Homo sapiens, UniProt O00321 1-342); settings: protein: recombinant; tags: N-terminal GST; dsDNA, one strand shown
# T4 sequence: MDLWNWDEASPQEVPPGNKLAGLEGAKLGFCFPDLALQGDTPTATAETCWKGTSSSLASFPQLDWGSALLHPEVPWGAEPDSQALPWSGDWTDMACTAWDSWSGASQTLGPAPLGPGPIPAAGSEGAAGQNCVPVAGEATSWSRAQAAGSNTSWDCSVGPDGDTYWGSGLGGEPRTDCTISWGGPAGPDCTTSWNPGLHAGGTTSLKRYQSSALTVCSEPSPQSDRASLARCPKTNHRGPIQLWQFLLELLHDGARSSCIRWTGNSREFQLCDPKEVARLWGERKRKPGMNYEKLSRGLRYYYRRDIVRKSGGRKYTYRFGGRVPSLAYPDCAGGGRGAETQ
# Summary of the method: as §1
# [8] = biological target: T5, ELF3 (Homo sapiens, UniProt P78545 1-371); settings: protein: recombinant; tags: N-terminal GST; dsDNA, one strand shown
# T5 sequence: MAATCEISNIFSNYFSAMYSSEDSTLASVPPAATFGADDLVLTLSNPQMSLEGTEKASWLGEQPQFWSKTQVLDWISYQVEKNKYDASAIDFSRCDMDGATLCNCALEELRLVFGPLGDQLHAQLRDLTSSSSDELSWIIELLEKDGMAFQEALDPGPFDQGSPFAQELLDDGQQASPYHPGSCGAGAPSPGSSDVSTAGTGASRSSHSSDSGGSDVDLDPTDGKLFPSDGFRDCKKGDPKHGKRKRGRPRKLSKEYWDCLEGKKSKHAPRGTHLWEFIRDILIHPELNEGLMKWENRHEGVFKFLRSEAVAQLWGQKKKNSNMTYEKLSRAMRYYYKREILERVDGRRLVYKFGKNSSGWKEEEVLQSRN
# Summary of the method: as §1
# [9] = biological target: CRX (Homo sapiens, UniProt O43186 1-299); settings: protein: recombinant; tags: N-terminal GST; dsDNA, one strand shown
# CRX, sequence (O43186 whole entry): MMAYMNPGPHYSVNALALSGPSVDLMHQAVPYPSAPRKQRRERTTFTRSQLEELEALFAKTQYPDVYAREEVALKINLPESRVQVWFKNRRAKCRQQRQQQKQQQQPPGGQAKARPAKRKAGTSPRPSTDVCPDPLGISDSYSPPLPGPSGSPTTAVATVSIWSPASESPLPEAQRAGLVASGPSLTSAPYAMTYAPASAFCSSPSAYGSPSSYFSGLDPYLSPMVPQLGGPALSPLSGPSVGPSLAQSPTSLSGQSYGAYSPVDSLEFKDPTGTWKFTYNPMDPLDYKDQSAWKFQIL
# Summary of the method: as §1
# [10] = biological target: ETV1 (Homo sapiens, UniProt P50549 1-477); settings: protein: recombinant; tags: N-terminal GST; dsDNA, one strand shown
# ETV1, sequence (P50549 whole entry): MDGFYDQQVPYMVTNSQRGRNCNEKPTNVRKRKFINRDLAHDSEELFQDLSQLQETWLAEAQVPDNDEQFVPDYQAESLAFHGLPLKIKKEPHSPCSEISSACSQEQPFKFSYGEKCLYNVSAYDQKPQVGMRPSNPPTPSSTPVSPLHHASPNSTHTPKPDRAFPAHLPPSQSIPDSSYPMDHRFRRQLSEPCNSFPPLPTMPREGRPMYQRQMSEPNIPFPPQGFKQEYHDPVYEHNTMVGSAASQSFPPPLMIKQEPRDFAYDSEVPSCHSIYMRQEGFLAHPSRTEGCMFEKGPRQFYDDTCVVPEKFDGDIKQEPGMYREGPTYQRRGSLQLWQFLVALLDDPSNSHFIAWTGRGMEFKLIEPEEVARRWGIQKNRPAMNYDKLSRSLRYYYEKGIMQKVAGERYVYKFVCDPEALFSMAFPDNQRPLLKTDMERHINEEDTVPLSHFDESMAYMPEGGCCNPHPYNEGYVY
# Summary of the method: as §1
# [11] = biological target: T6, ERF (Homo sapiens, UniProt P50548 1-548); settings: protein: recombinant; tags: N-terminal GST; dsDNA, one strand shown
# T6 sequence: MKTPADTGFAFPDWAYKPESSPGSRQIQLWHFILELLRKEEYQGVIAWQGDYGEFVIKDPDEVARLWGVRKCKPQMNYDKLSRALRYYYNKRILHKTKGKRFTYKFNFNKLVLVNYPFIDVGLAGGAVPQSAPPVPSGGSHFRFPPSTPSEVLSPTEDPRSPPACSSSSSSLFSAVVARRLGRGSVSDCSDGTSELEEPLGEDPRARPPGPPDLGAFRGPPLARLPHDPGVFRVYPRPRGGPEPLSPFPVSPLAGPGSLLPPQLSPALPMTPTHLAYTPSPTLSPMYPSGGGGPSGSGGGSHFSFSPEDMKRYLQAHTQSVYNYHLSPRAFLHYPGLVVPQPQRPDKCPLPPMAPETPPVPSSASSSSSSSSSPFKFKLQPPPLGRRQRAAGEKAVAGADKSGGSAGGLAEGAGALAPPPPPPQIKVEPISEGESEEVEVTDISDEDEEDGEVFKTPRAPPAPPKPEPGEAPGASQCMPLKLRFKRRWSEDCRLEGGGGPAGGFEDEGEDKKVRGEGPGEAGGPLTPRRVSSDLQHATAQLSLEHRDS
# Summary of the method: as §1
# [12] = biological target: T7, ETV3L (Homo sapiens, UniProt Q6ZN32 1-361); settings: protein: recombinant; tags: N-terminal GST; dsDNA, one strand shown
# T7 sequence: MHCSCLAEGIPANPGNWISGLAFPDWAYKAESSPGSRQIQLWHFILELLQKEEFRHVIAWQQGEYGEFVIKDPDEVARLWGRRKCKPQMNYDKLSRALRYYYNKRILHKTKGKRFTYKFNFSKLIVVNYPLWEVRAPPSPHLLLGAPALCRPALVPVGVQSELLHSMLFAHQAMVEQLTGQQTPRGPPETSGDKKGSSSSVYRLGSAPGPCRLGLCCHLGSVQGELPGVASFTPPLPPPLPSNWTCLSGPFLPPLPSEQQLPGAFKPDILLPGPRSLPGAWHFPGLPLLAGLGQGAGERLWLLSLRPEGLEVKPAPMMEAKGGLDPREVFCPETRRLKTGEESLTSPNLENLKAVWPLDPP
# Summary of the method: as §1
# [13] = biological target: T8, ETS2 (Homo sapiens, UniProt P15036 1-469); settings: protein: recombinant; tags: N-terminal GST; dsDNA, one strand shown
# T8 sequence: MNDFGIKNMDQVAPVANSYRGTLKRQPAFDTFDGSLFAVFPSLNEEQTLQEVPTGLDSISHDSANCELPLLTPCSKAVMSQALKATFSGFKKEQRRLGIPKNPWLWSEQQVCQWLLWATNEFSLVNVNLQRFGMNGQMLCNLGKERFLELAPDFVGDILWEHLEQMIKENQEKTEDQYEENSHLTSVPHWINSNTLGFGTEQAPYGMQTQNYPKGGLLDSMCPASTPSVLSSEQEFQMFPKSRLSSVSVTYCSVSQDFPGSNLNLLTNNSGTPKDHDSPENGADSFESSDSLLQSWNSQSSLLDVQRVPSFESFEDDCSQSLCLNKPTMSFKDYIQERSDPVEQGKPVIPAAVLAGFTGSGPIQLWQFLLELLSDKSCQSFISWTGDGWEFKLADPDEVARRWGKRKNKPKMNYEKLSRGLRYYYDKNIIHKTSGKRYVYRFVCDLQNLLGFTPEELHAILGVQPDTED
# Summary of the method: as §1
# [14] = biological target: T9, SPDEF (Homo sapiens, UniProt O95238 1-335); settings: protein: recombinant; tags: N-terminal GST; dsDNA, one strand shown
# T9 sequence: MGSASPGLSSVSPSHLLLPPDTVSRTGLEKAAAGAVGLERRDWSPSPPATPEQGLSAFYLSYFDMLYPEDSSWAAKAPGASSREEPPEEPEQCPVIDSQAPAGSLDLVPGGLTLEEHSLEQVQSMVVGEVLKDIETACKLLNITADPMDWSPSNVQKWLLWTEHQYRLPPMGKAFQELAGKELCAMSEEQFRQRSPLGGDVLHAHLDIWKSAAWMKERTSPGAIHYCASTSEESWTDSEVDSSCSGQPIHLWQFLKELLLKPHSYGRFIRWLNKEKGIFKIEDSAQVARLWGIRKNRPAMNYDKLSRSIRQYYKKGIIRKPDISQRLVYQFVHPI
# Summary of the method: as §1
# [15] = biological target: T10, ETV7 (Homo sapiens, UniProt Q9Y603 1-341); settings: protein: recombinant; tags: N-terminal GST; dsDNA, one strand shown
# T10 sequence: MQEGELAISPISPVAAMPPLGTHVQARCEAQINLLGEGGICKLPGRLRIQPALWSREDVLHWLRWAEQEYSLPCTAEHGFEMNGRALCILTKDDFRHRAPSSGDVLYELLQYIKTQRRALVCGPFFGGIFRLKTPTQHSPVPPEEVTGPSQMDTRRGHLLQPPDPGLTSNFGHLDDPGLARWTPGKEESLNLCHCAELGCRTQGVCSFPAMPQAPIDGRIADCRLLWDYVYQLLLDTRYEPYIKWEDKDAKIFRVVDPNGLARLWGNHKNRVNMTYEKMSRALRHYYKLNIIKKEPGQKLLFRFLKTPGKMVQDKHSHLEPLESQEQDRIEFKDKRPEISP
# Summary of the method: as §1
# [16] = biological target: T11, ELF5 (Homo sapiens, UniProt Q9UKW6-2 1-255); settings: protein: recombinant; tags: N-terminal GST; dsDNA, one strand shown
# T11 sequence: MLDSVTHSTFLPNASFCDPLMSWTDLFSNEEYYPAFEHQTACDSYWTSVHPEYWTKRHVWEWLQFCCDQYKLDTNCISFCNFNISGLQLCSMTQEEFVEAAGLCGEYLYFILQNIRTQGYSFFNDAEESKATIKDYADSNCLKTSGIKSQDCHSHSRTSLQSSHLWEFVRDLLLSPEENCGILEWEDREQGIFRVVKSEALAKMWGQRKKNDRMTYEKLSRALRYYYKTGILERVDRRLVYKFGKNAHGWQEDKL
# Summary of the method: as §1
# [17] = biological target: T12, ETV3 (Homo sapiens, UniProt P41162-2 1-143); settings: protein: recombinant; tags: N-terminal GST; dsDNA, one strand shown
# T12 sequence: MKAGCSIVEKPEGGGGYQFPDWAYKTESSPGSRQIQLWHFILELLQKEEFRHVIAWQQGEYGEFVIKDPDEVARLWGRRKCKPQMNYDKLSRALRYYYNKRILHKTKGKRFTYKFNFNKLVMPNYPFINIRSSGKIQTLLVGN
# Summary of the method: as §1
# [18] = biological target: ETV6 (Homo sapiens, UniProt P41212 1-452); settings: protein: recombinant; tags: N-terminal GST; dsDNA, one strand shown
# ETV6, sequence (P41212 whole entry): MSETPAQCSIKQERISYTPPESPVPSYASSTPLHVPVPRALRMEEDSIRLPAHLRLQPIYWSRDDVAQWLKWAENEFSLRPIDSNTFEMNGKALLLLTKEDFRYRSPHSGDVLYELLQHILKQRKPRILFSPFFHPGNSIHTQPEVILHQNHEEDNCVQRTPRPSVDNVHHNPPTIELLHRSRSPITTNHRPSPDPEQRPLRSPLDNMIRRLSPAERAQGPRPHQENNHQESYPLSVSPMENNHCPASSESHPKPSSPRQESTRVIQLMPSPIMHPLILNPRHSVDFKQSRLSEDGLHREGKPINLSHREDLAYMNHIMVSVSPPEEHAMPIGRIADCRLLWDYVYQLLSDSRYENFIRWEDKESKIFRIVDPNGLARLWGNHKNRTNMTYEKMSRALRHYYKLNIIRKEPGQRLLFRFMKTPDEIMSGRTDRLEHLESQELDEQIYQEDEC
# Summary of the method: as §1
sequence,measurement,setting,value
GATTTC,binding signal,[1],"2.86 fold enrichment (6-mer frequency, TF over GST control)"
same,binding signal,[2],"1.92 fold enrichment (6-mer frequency, TF over GST control)"
same,binding signal,[3],"1.56 fold enrichment (6-mer frequency, TF over GST control)"
same,binding signal,[4],"1.65 fold enrichment (6-mer frequency, TF over GST control)"
same,binding signal,[5],"1.7 fold enrichment (6-mer frequency, TF over GST control)"
same,binding signal,[6],"1.64 fold enrichment (6-mer frequency, TF over GST control)"
same,binding signal,[7],"1.64 fold enrichment (6-mer frequency, TF over GST control)"
same,binding signal,[8],"1.62 fold enrichment (6-mer frequency, TF over GST control)"
same,binding signal,[9],"1.52 fold enrichment (6-mer frequency, TF over GST control)"
same,binding signal,[10],"1.79 fold enrichment (6-mer frequency, TF over GST control)"
same,binding signal,[11],"1.57 fold enrichment (6-mer frequency, TF over GST control)"
same,binding signal,[12],"1.73 fold enrichment (6-mer frequency, TF over GST control)"
same,binding signal,[13],"1.79 fold enrichment (6-mer frequency, TF over GST control)"
same,binding signal,[14],"1.66 fold enrichment (6-mer frequency, TF over GST control)"
same,binding signal,[15],"1.56 fold enrichment (6-mer frequency, TF over GST control)"
same,binding signal,[16],"2.07 fold enrichment (6-mer frequency, TF over GST control)"
same,binding signal,[17],"1.71 fold enrichment (6-mer frequency, TF over GST control)"
same,binding signal,[18],"1.8 fold enrichment (6-mer frequency, TF over GST control)"
